Results from PubChem BioAssay (Tox21).
Records with an inconclusive call do not appear. Entries that show only a call come without a potency. Activity calls are given as the source filed them. Calls follow the shape of the dose curve; as a rule, active = well fitted curve in the direction sought with a large enough effect in the repeat runs; inconclusive = weak or mixed curves; inactive = no such curve, though single readings can be large; an effect the other way counts as inactive or inconclusive.

Legend:
[1] = qHTS RealTime-Glo MT Cell Viability Assay in HepG2 cells - 40 hour (AID 1224870); also: nearly all actives have a fitted effect of over 50% in size
Procedure, shortened: (§1)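 HepG2 cells (600/well) mixed with RealTime-Glo MT reagent, settled 5 h at 37 C/5% CO2 before compound addition. Nonlytic NanoLuc luminescence from viable-cell prosubstrate reduction read repeatedly during 40 h treatment at 37 C.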

[2] = A CellTox Green Cytotoxicity Assay to monitor cytotoxicity in HEK293 cells - 40 hour (AID 1224871); also: nearly all actives have a fitted effect of over 45% in size
Procedure, shortened: (§2)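 Cytotoxicity was tracked continuously in HEK293 cells by a DNA-binding dye excluded from viable cells. Compounds were transferred in DMSO 5 h after seeding; fluorescence was recorded at intervals up to 40 h.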

[3] = qHTS RealTime-Glo MT Cell Viability Assay in HEK293 cells - 16 hour (AID 1224872); also: top concentration of the series differs between compounds; nearly all actives have a fitted effect of over 50% in size
Procedure, shortened: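 Quantitative high-throughput screen of the Tox21 10K library in HEK293: cells and RealTime-Glo reagents plated together, compound added at 5 h, luminescence monitored through 40 h at 37 C.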

[4] = qHTS RealTime-Glo MT Cell Viability Assay in HepG2 cells - 8 hour (AID 1224873); also: nearly all actives have a fitted effect of over 55% in size
Procedure, shortened: as §1

[5] = qHTS RealTime-Glo MT Cell Viability Assay in HEK293 cells - 40 hour (AID 1224874); settings: RealTime-Glo luminescence; max response: active compounds read low; also: nearly all actives have a fitted effect of over 50% in size
Procedure, shortened: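 Nonlytic bioluminescent viability monitoring. HEK293 at 600 cells/well with reagent; 5 h settle; compound transfer by pintool; plates held at 37 C and read at set time points.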

[6] = A CellTox Green Cytotoxicity Assay to monitor cytotoxicity in HEK293 cells - 24 hour (AID 1224875); also: nearly all actives have a fitted effect of over 45% in size; also: potency is read from the fitted curve at half-maximal effect
Procedure, shortened: as §2

[7] = qHTS RealTime-Glo MT Cell Viability Assay in HepG2 cells - 32 hour (AID 1224877); also: nearly all actives have a fitted effect of over 55% in size
Procedure, shortened: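 Compound treatment began 5 h after plating HepG2 cells (600/well) with NanoLuc luciferase and prosubstrate. Plates stayed at 37 C for 40 h; luminescence was captured at six time points, 0 h through 40 h.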

[8] = A CellTox Green Cytotoxicity Assay to monitor cytotoxicity in HepG2 cells - 24 hour (AID 1224878); also: nearly all actives have a fitted effect of over 45% in size
Procedure, shortened: (§3)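 Real-time, homogeneous cytotoxicity readout: dead-cell DNA staining by CellTox Green in HepG2 monolayers, fluorescence measured at timed intervals up to 40 h of continuous compound exposure.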

[9] = A CellTox Green Cytotoxicity Assay to monitor cytotoxicity in HepG2 cells - 40 hour (AID 1224879); also: nearly all actives have a fitted effect of over 40% in size
Procedure, shortened: as §3

[10] = A CellTox Green Cytotoxicity Assay to monitor cytotoxicity in HepG2 cells - 16 hour (AID 1224876); also: nearly all actives have a fitted effect of over 45% in size
Procedure, shortened: as §3

Structure (SMILES)	Potency [1]	Potency [2]	Potency [3]	outcome [4]	max response [5]	Potency [6]	Potency [7]	Potency [8]	Potency [9]	Potency [10]
COc1cccc(Br)c1	inactive	inactive	inactive	inactive	-10% (inactive)	inactive	inactive			
CCOC(=O)[C@H](CCc1ccccc1)N[C@@H](C)C(=O)N1CCC[C@H]1C(=O)O	inactive	inactive	inactive	inactive	-0.439% (inactive)	inactive	inactive	inactive	inactive	
Cc1nccn1CC1CCc2c(c3ccccc3n2C)C1=O (stereo not drawn)	inactive	inactive	inactive	inactive	-14.4% (inactive)	inactive	inactive		inactive	
CC(C)COC(=O)c1ccccc1O	inactive	inactive	inactive	inactive		inactive	inactive	inactive	inactive	inactive
CCCCCCCCCCCCCCCCCCOCC(O)CO (stereo not drawn)	inactive	inactive	inactive	inactive	-20.9% (inactive)	inactive			inactive	
Nc1ncnc2c1ncn2Cc1c(F)cccc1Cl	inactive	inactive	inactive	inactive	-12.1% (inactive)	inactive	inactive	inactive		
OC/C=C/c1ccccc1	inactive	inactive	inactive	inactive	21.7% (inactive)	inactive	inactive	inactive	inactive	
CN(C)CCOC(c1ccc(Cl)cc1)c1ccccn1 (stereo not drawn)	inactive	inactive	inactive	inactive	6.99% (inactive)	inactive		inactive	inactive	inactive
CN(C)C(=O)Nc1ccccc1	inactive	inactive	inactive	inactive		inactive	inactive	inactive		inactive
CCCCCCCCCCCCCCC	inactive	inactive	inactive	inactive		inactive	inactive	inactive	inactive	inactive
CC(=O)N[C@@H](CCC(N)=O)C(=O)O	inactive	inactive	inactive	inactive		inactive	inactive			inactive
N[C@@H](CS)C(=O)O	inactive	inactive	inactive	inactive	9.81% (inactive)	inactive	inactive	inactive	inactive	
CC/C=C\CCCCO	inactive	inactive	inactive	inactive		inactive	inactive			inactive
CC(O)CN(CCCN(C)C)CCCN(C)C (stereo not drawn)	inactive	inactive	inactive	inactive	-1.59% (inactive)	inactive	inactive	inactive	inactive	
C=C(C)C(=O)NCCCN(C)C	inactive	inactive	inactive	inactive	9.44% (inactive)	34.7 nM (active)			inactive	
CC(C)c1cccc(O)c1	inactive	inactive	inactive	inactive	1.56% (inactive)	inactive	inactive			
O=S(=O)(O)c1ccccc1O	inactive	inactive	inactive	inactive	8.61% (inactive)	inactive	inactive	inactive	inactive	
O=C(O)C(O)[C@H](O)[C@@H](O)[C@H](O)[C@H](O)CO (stereo partly drawn)	inactive	inactive	inactive	inactive		inactive	inactive	inactive		inactive
COC(=O)[C@H]1[C@H]2C[C@@H]3c4[nH]c5cc(OC)ccc5c4CCN3C[C@H]2C[C@@H](OC(=O)COc2ccc(OC)cc2)[C@@H]1OC	inactive	inactive	inactive	inactive	6.2% (inactive)	inactive	inactive	inactive	inactive	
CCC(=O)c1cccc(Cl)c1	inactive	inactive	inactive	inactive	3.96% (inactive)	inactive		inactive	inactive	inactive
CC(C)(C)OC(=O)N1C[C@@H](F)C[C@H]1C(=O)O	inactive	inactive	inactive	inactive	2.11% (inactive)	inactive	inactive	inactive	inactive	
Cc1c(C)n(CCN(C)C)c2ccc(C(=O)OCCN(C)C)cc12	inactive	inactive	inactive	inactive		inactive	inactive	inactive		inactive
CCCCNc1ccccc1	inactive	inactive	inactive	inactive		inactive	inactive	inactive	inactive	inactive
CC(=O)O[C@H](CC(=O)[O-])C[N+](C)(C)C	inactive		inactive	inactive	4.27% (inactive)	inactive	inactive	inactive	inactive	inactive
c1ccc(SCCSc2ccccc2)cc1	inactive	inactive	inactive	inactive		inactive			inactive	inactive
CCCOCC(C)OCC(C)O (stereo not drawn)	inactive		inactive	inactive	5.98% (inactive)	inactive	inactive	inactive	inactive	inactive
C=C(C)[C@@H]1CCC2=CC(=O)C[C@@H](C)[C@]2(C)C1	inactive	inactive	inactive	inactive		inactive	inactive			
O=S(=O)(c1cccc2cnccc12)N1CCCNCC1	inactive		inactive	inactive	8.06% (inactive)	inactive	inactive	inactive		inactive
CCCCCCOC(=O)CC(CC(=O)OCCCCCC)(OC(=O)CCC)C(=O)OCCCCCC	inactive	inactive	inactive	inactive		inactive	inactive	inactive	inactive	inactive
